GPR151 ag: human GPR151 activation; Q8TDV0; PathHunter beta-arrestin GPR151 cells, luminescence; activation, % at 11.2 µM; 1% of 650,000 active; in the data active = activation above about 4.9%;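 also: 0% = median of compound wells and 100% = cells with positive control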
FBW7 activator: activators of human E3 ligase FBW7. Q969H0. AlphaScreen FBW7–phospho-cyclin E peptide binding, activator screen. normalized activity (activation), % at 26.1 µM. 0.13% of 650,000 active. AID 1259310; in the data active = normalized activity above about 1.9%;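 also: purified mutant Fbw7 with reduced substrate affinity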
MITF primary: human MITF inhibition, primary screen; O75030; AlphaScreen MITF homodimerization, bead proximity signal; inhibition, % at 2.6 µM; 0.91% of 650,000 active; AID 1259374; in the data active = inhibition above about 50%;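 also: 0% = vehicle wells with protein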
Target sequence (O75030 whole entry, looked up): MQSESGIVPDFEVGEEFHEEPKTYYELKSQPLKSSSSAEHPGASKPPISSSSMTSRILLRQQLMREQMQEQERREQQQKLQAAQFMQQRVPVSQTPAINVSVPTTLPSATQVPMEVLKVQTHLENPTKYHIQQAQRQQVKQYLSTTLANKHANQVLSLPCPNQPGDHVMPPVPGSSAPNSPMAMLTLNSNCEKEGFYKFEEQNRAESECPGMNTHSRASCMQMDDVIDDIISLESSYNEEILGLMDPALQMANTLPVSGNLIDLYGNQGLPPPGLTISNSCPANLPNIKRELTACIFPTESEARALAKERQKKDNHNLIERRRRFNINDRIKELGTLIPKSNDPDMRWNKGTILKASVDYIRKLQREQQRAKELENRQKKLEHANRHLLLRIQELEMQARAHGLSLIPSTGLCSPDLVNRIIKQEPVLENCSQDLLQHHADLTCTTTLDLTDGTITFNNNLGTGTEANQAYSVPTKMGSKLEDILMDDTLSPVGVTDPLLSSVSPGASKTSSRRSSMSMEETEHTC
TEAD-YAP block: TEAD-YAP interaction inhibition. HEK-TIYL cells, TEAD-Gal4/YAP UAS-luciferase luminescence. inhibition, % at 9.12 µM. 1.4% of 640,000 active. AID 1259422; in the data active = inhibition above about 32%;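 also: 0% = median of test compound wells and 100% = reference inhibitor wells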
* hit, by the source's call; . = no result given. Hits are enriched below; roughly 3.4% of the tested compounds scored in any of these assays.

SMILES	GPR151 ag	FBW7 activator	MITF primary	TEAD-YAP block
O=C(O)C1Nc2c(O)cc(Cl)c([N+](=O)[O-])c2C2C=CCC12 (stereo unspecified)	-1	0	108*	-6
Cn1cc(-c2ccc3cnc(Nc4ccc(-n5cnc(-c6ccncc6)n5)cc4)nc3c2)cn1	-1	1	14	45*
Fc1ccccc1N=c1oc2ccc(Br)cc2cc1-c1nc2ccccc2[nH]1	1	0	-3	-24
Nc1ccc(-c2nc3cc(N)ccc3o2)cc1	-4	0	7	49*
CNC(=O)c1ccccc1Nc1cc(Nc2ccc(C(=O)NC[C@H](O)C(=O)N(C)C)cc2OC)ncc1C(F)(F)F	-1	0	29	17
COc1ccc(C(=O)NNC(=O)COC(=O)COc2ccc3c(C)cc(=O)oc3c2)cc1	-1	0	-8	1
O=C(CCCc1ccccc1)Nc1ccc(S(=O)(=O)NCC2CCCO2)cc1 (stereo unspecified)	0	0	16	10
Cc1csc(-c2cnc3ccc(NCc4ccccn4)nn23)c1	1	0	12	40*
Cc1ccc(Nc2c([N+](=O)[O-])sc3ccccc23)cc1	0	0	30	48*
O=C(O)c1cccc(NC(=O)c2cc3ccccc3o2)c1	3	0	1	39*
CCOC(=O)CSc1n[nH]c(-c2ccc(OCC)cc2)n1	0	0	-1	-1
COc1cc(C=O)ccc1OCC(=O)c1ccccc1	-8	0	1	60*
COc1ccc(C(NC(=O)c2cccnc2)c2cc(Cl)c3cccnc3c2O)cc1 (stereo unspecified)	1	0	6	40*
COc1cccc(-c2nnc3n2N=C(c2ccc(O)c(O)c2)CS3)c1	0	0	6	58*
COc1ccc(C2CC(O)C(C)C(c3ccc(OC)cc3)N2)cc1 (stereo unspecified)	1	0	0	12
Cc1ccc(NC(=O)/C(C#N)=C/c2ccccc2O)cc1	2	0	-16	49*
CCCCOc1ccccc1C1CC(=O)NC2=C1C(=O)CCC2 (stereo unspecified)	0	0	2	57*
CCOC(=O)c1c(NC(=O)/C=C/C(N)=O)sc(C)c1C	1	0	6	45*
COc1ccccc1/C=C/C(=O)c1c(C)cc(C)[nH]c1=O	-1	0	-2	37*
COc1cc(NC(=O)C2CCCN2S(=O)(=O)c2cccc3cccnc23)cc(OC)c1 (stereo unspecified)	-1	0	14	-22
Cc1cc(C)n(C(=O)/C=C/c2ccccc2)n1	1	0	-1	1
S=c1[nH]nc(-c2ccc(Cl)cc2)n1-c1ccccc1	-2	0	12	15
O=C(NCc1ccc2c(c1)OCO2)Nc1ccccc1-c1ccccc1	0	0	28	0
CC(C)(C)c1ccc(C2CC(=O)C3=C(C2)Nc2ccccc2N(C(=O)C2CC2)C3c2ccc(F)cc2)cc1 (stereo unspecified)	1	0	-2	0
COc1ccc(CN2CCCC(N3CCN(c4ccccc4OC)CC3)C2)cc1O (stereo unspecified)	1	0	-2	-1
SMILES	GPR151 ag	FBW7 activator	MITF primary	TEAD-YAP block
CCOC(=O)C1CCN(C(=O)COC(=O)c2cc(O)c(O)c(O)c2)CC1	0	0	90*	3
CC(c1ccccc1)C1CC(=O)N(c2ccc(Cl)cc2)C1=O (stereo unspecified)	1	0	12	2
C[C@H](Nc1nc(-c2cccc3ncccc23)cnc1N)c1ccccc1	-1	0	14	60*
CCC(C)NC(=O)CSc1nc2nc(C)c(Cc3ccc(Cl)cc3)c(C)n2n1 (stereo unspecified)	3	0	-2	6
COCCN(CC(=O)NC(C)(C)C)C(=O)CCC(=O)Nc1nccs1	0	0	-7	8
CC(C)NS(=O)(=O)c1ccc(Cc2ccc(S(=O)(=O)NC(C)C)cc2)cc1	1	0	5	35*
Cc1cc(NC(=O)CSc2nc(Nc3ccc4c(c3)OCO4)c3ccccc3n2)n[nH]1	1	0	9	50*
Cn1cc(C(=O)N2CCN(c3ccccc3Cl)CC2)c2ccccc2c1=O	0	0	8	43*
Nc1cccc(NC(=O)c2cc3ccccc3o2)c1	-8	0	-8	-1
COc1ccc(N(/C=C2\Sc3ccccc3C2=O)C(=O)c2ccccc2)cc1	-9	0	-4	54*
CCOCCOC(=O)c1[nH]c2c(c1C)C(=O)CC(c1ccco1)C2 (stereo unspecified)	0	0	-6	51*
O=C(c1nc2ccccn2c1CN1CCC(N2CCc3ccccc3C2)CC1)N1CCCC1	2	0	-4	9
COc1ccc2nc3oc(C(=O)N4CCOCC4)cc3cc2c1	-5	0	10	64*
COc1cccc(C(=O)/C=C\Nc2ccc(OC)cc2OC)c1	-9	0	1	80*
COc1cccc(NC(=O)Nc2cccn(Cc3ccc(Cl)cc3)c2=O)c1	5	0	-16	19
Cc1cc(O)ccc1N/C=C/C(=O)c1ccccc1	-3	0	-5	74*
O=C(O)c1cccc(-n2ncc(Cl)c(Cl)c2=O)c1	-1	0	4	-7
CN(Cc1ccccc1)C1CCN(Cc2ccccn2)CC1	4	0	41	7
N#Cc1ccccc1Cn1nc(-c2cccc3ncccc23)oc1=O	0	0	14	53*
Cc1ccnc(NC(=O)c2noc3c2COc2ccc(C)cc2-3)c1	0	0	-16	-15
CCOC(=O)c1cc(-c2nnc(-c3ccc(Br)cc3)o2)c(C)nc1C	-2	0	-3	10
O=C1CCCN1Cc1cc(Cl)c2cccnc2c1O	1	0	64*	9
CC(=O)Nc1cccc(NC(=O)CSc2ccc(-c3nc4ccccc4[nH]3)cn2)c1	-4	0	-6	40*
COCCn1c(C)cc(C(=O)COC(=O)c2cccc(Oc3ccccc3)c2)c1C	-1	0	0	-13
Cc1ccc(C(c2c(C)[nH][nH]c2=O)c2c(C)[nH][nH]c2=O)cc1Br	0	0	-1	3
SMILES	GPR151 ag	FBW7 activator	MITF primary	TEAD-YAP block
O=C1[C@H]2[C@H]3[C@H](O)[C@H](O)C/C(=N\OC[C@@H](O)COCc4ccco4)[C@@H]3CC[C@H]2C(=O)N1C1CCCCC1	-2	0	9	.
CCOC(=O)C1(CC2CCCCO2)CCN(S(=O)(=O)c2cc(C)sc2C)CC1 (stereo unspecified)	0	0	-8	-2
COc1ccc(CCNc2nc(Nc3nccc4ccccc34)nc3c2ncn3C2CCCCC2)cc1	-1	0	4	33*
Cc1ccnc(NC(=S)NC(=O)c2ccccc2)c1	1	0	-3	34*
CCOc1ccc(Nc2nc(-c3c(C)nc4ccccn34)cs2)cc1	0	1	3	70*
CC(=O)c1ccc2c(c1)[C@@H]1C=CC[C@@H]1[C@H](c1ccc(C(=O)O)cc1)N2	-1	-1	62*	-7
O=c1oc(-c2ccco2)nc2sc3c(c12)CCCC3	-2	0	2	2
OC1CCC(Nc2nc(NC3CCN(Cc4ccccc4)CC3)c3ncn(Cc4ccc(C(F)(F)F)cc4)c3n2)CC1 (stereo unspecified)	3	0	2	49*
COc1cc(C(=O)Nc2sc3c(c2C#N)CCC(C)C3)c(Br)c(OC)c1OC (stereo unspecified)	0	0	4	34*
COc1ccc(N2C(=O)/C(=C/C=C/c3ccco3)C(=O)NC2=S)c(OC)c1	2	-1	76*	9
N#Cc1c(C(F)(F)F)cc(-c2cccs2)nc1SCC(=O)O	0	0	6	9
